Results reported in PubChem BioAssay (Tox21).
Inconclusive results are not listed. A call without a number means that no potency is given here. Active and inactive are the calls of the source. Calls follow the shape of the dose curve; as a rule, active = well fitted cell-killing curve with a large enough effect in the repeat runs; inconclusive = weak or mixed curves, or effect the other way; inactive = flat fitted curve, though single readings scatter.

Tests used:
[1] = cAMP Responsive Elements (CRE) small molecule antagonists, cell-based qHTS assay: qHTS cell viability counter screen (AID 2060913); settings: CRE-bla HEK293T viability, CellTiter-Glo luminescence, 5 h; series mostly up to 92.4 µM; also: nearly all actives have a fitted effect of over 40% in size
Summary of the method: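 Viability of NKH477-stimulated (0.25 uM final) CRE-bla HEK293T cells is measured by CellTiter-Glo luminescence following 3 hrs compound exposure at 37 C.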

[2] = cAMP Responsive Elements (CRE) small molecule agonists, cell-based qHTS assay: qHTS cell viability counter screen (AID 2060914); settings: CRE-bla HEK293T viability, CellTiter-Glo luminescence, 5 h; series mostly up to 92.4 µM; also: potency is read from the fitted curve at half-maximal effect;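 also: viability read after 3 h of compound exposure; nearly all actives have a fitted effect of over 50% in size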
Summary of the method: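 CRE-bla HEK293T cells in 10% dialyzed FBS medium were exposed to compounds for 3 h at 37C after 18 h plating. CellTiter-Glo was then added in the same wells, and luminescence was read after 30 min at room temperature.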

| SMILES | Potency [1] | Potency [2] |
| --- | --- | --- |
| O=C(NC(=O)c1c(F)cccc1F)Nc1ccc(Oc2ccc(C(F)(F)F)cc2Cl)cc1F | inactive | inactive |
| CC1N=C(N)OC1c1ccccc1 (centres undefined) | inactive | inactive |
| CN1C[C@@H](NS(=O)(=O)N(C)C)C[C@@H]2c3cccc4c3c(cn4C)C[C@H]21 | inactive | inactive |
| CCOP(OCC)OCC | inactive | inactive |
| COc1cccc(C=O)c1 | inactive | inactive |
| C[C@H]1C(=O)O[C@@H]2CCN3CC=C(COC(=O)[C@](C)(O)[C@]1(C)O)[C@H]23 | inactive | inactive |
| Clc1cccc(Cl)c1Cl | inactive | inactive |
| CCC(=O)O[C@@H]1C=C2CCC3C(CCC4(C)C3CC[C@@H]4OC(=O)CC)C2CC1 (some centres undefined) | inactive | inactive |
| CCCCN(CCCC)C(=S)S | inactive | inactive |
| CCCCCCC[CH2][Sn]([Cl])([Cl])[CH2]CCCCCCC | inactive | inactive |
| C[C@@H]1CC2=CC(=O)CC[C@@H]2[C@H]2CC[C@@]3(C)[C@@H](CC[C@]3(C)O)[C@@H]21 | inactive | inactive |
| CC(CC(C(N)=O)(c1ccccc1)c1ccccc1)N(C)C (centres undefined) | inactive | inactive |
| CCOC(C(=O)OCCN(C)C)(c1ccccc1)c1ccccc1 | inactive | inactive |
| O=[N+]([O-])O.O=[N+]([O-])O.[Cd] | inactive | inactive |
| COc1ccc(CN2CCNCC2)c(OC)c1OC | inactive | inactive |
| C=CCC1(C(C)CC)C(=O)NC(=O)NC1=O (centres undefined) | inactive | inactive |
| O=P(O)(Oc1ccccc1)Oc1ccccc1 | inactive | inactive |
| c1ccc(CN2CCNCC2)cc1 | inactive | inactive |
| O=C(NC(=O)c1cc(F)c(F)cc1Cl)Nc1cc(F)ccc1N1CCC(C(=O)O)CC1 | inactive | inactive |

| SMILES | Potency [1] | Potency [2] |
| --- | --- | --- |
| [As]#[In] | inactive | 2.17 µM (active) |
| S=C=NCCc1ccccc1 | inactive | inactive |
| CCC[N+]1(C)CCCCC1 | inactive | inactive |
| CCOP(=S)(OCC)SCSc1ccc(Cl)cc1 | inactive | inactive |
| O=C(CCl)CCl | inactive | inactive |
| Cc1nc2ccccc2c(=O)n1-c1ccccc1Cl | inactive | inactive |
| CC(C)C(=O)Cl | inactive | inactive |
| CC(C)(O)C#N | inactive | inactive |
| Oc1ccc(Cl)cc1 | inactive | inactive |
| C[C@@H]1CC[C@H]2[C@@H](C)C(=O)O[C@@H]3O[C@@]4(C)CC[C@@H]1[C@]32OO4 | inactive | inactive |
| O=C1C2CC=CCC2C(=O)N1SC(Cl)(Cl)Cl (centres undefined) | inactive | inactive |
| CCCC[N+]1(C)CCCC1 (tested in a mixture with another compound) | inactive | inactive |
| Clc1ccc(C(c2ccc(Cl)cc2)C(Cl)Cl)cc1 | inactive | 62.1 µM (active) |
| CNC(=O)N(C)c1nnc(C(C)(C)C)s1 | inactive | inactive |
| c1ccc2c(c1)CCNC2 | inactive | inactive |
| COC1=CC(=O)O[C@@H](/C=C/c2ccc3c(c2)OCO3)C1 | inactive | inactive |
| CCOC(=O)CCl | inactive | inactive |
| CC(C)CP(=S)(S)CC(C)C | inactive | inactive |
